Measurements reported in PubChem BioAssay AID488890 (Southern Research Specialized Biocontainment Screening …, 2010).
Among all 320,000 compounds or so, about 1,300 (0.41%) were called active. About 3% were inconclusive and are not listed. The rule behind the calls is not given here. The list is a sample of the results. Measured potencies and affinities stand elsewhere.

Assay: growth inhibition of non-replicating M. tuberculosis (AID 488890);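 note: plate controls were DMSO cells for no effect and high antibiotic wells for full effect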
Conditions: Mycobacterium tuberculosis non-replicating, at 25 µM, stronger effect = higher value

Row | SMILES | inhibition
1 | O=C(CCN1C(=O)/C(=C\c2ccccc2)SC1=S)NNC(=O)c1ccccc1O | -13.1%
2 | CN(C)CCCNC1CS(=O)(=O)CC1O (stereo not drawn) | -14.7%
3 | CCOC(=O)C1=C(C)NC2=C(C(=O)CC(C)(C)C2)C1c1ccc2c(c1)CCCN2C (stereo not drawn) | 58.9%
4 | COCCN1C(=O)/C(=C/c2c(OC)cc(OC)cc2OC)C(=O)N(c2ccccc2)C1=O | 2.58%
5 | Cc1cccc(NC(=O)CC(=O)Nc2cccc(C)c2)c1 | 17.8%
6 | CCOC(=O)c1c(NC(C)=O)sc2c(O)c(Br)ccc12 | 33.9%
7 | CCOC(=O)c1c(NC(C)=O)sc2c(OC)c(Br)ccc12 | 3.98%
8 | Cc1onc(-c2c(F)cccc2Cl)c1C(=O)N(Cc1ccccc1)C(C)C | 7.25%
9 | CC1CC(C)CN(S(=O)(=O)c2ccc3oc(=O)ccc3c2)C1 (stereo not drawn) | -8.91%
10 | COC(=O)c1ccccc1NC(=O)CCCn1nc([N+](=O)[O-])cc1C | 1.55%
11 | CC1CCC(NC(=O)c2cc3ccccc3cc2O)CC1 (stereo not drawn) | 38.1%
12 | CC(C)OC(=O)c1cccc2c1C(=O)c1ccccc1-2 | 1.02%
13 | COC(=O)c1cc2c(C)c(C)c3ccccn3c-2c1C(=O)OC | 2.38%
14 | Cc1cc(C(=O)CCC(=O)Nc2ncccc2C)c(C)s1 | 25.8%
15 | CS(=O)(=O)N1CCc2cc(S(=O)(=O)Nc3ccc4c(c3)OCCO4)ccc21 | 5.57%
16 | CCOc1ccc(C(=O)Nc2nnn(CC)n2)cc1 | -19.1%
17 | CCn1nnc(NC(=O)COc2ccc([N+](=O)[O-])cc2)n1 | 15.6%
18 | Cc1cccc(OCC(=O)Nc2nnn(C)n2)c1C | 7.29%
19 | Cc1ccc(OCC(=O)Nc2nnn(C)n2)c(C)c1 | -10.8%
20 | NC(N)=NS(=O)(=O)c1ccc(NC(=S)NC(=O)c2ccc(Br)cc2)cc1 | 2.25%
21 | CN(C)CCC#CC1(O)c2ccccc2-c2ccccc21 | -5.2%
22 | CCc1ccc(CNC(=O)c2ccc3nc(C4CCCCC4)oc3c2)nc1 | 56.5%
23 | O=C1c2ccccc2C(=O)N1CC#CCN1CCN(C(c2ccccc2)c2ccccc2)CC1 | -1.98%
24 | c1ccc(-c2noc(C3CCCCC3)n2)nc1 | 18.3%
25 | c1ccc(CCc2nc(-c3cccnc3)no2)cc1 | 20%

Row | SMILES | inhibition
26 | c1ccc(-c2noc(CC3CCCCC3)n2)cc1 | 69.6%
27 | c1ccc(Cc2nc(-c3ccccn3)no2)cc1 | 16.8%
28 | CC(=O)CC1=NC(C)(C)Cc2ccccc21 | 0.57%
29 | c1ccc(CNc2ccc3ccccc3n2)nc1 | 21.1%
30 | COc1cc2c(cc1NC(=O)COC(=O)C1CC(=O)N(Cc3ccco3)C1)oc1ccccc12 (stereo not drawn) | 6.37%
31 | Cc1ccc(-n2c(-c3ccncc3)nnc2-c2cccs2)cc1 | -0.27%
32 | COc1ccccc1N1CCN(C(=O)c2cc(C(=O)N3CCN(c4ccccc4OC)CC3)cc([N+](=O)[O-])c2)CC1 | 12.5%
33 | O=C(c1cccc([N+](=O)[O-])c1)N1CCN(c2cccc(Cl)c2)CC1 | 38.1%
34 | COc1ccccc1N1CCN(C(=O)c2ccc(Br)s2)CC1 | 70.2%
35 | O=C(c1ccc([N+](=O)[O-])s1)N1CCN(c2ccccc2)CC1 | -13.2%
36 | NC(=O)CCn1ccc2ccccc21 | 2.82%
37 | Cc1cc(C)n(C(=O)c2ccc(C)c(S(=O)(=O)N3CCCCC3)c2)n1 | -9.14%
38 | Cc1ccc(C(C)C)cc1OCC(=O)NNC(=O)Nc1ccccc1 | -5.51%
39 | Cc1c(Cl)cccc1NC(=O)CNC(=O)c1ccccc1F | 17.3%
40 | COc1ccc(C(=O)NNC(=O)C(=O)Nc2ccc(C)c(Cl)c2)cc1 | 73%
41 | Cc1cc(NC(=O)c2ccccc2C)ccc1NC(=O)c1ccccc1Cl | -10.5%
42 | Cc1c(Cl)cccc1NC(=O)CCC(=O)NNC(=O)c1ccccc1Cl | 3.92%
43 | Cc1ccc(S(=O)(=O)NCC(=O)NCC(=O)OCc2c(F)cccc2Cl)cc1 | -16.7%
44 | COC(=O)c1c(NC(=O)c2cccc([N+](=O)[O-])c2)sc(C(N)=O)c1C | 51.4%
45 | COc1cc(/C=N/NC(=O)c2ccc(N)cc2)ccc1OC(=O)c1cccc(C)c1 | 35.7%
46 | CCN(C(=O)COC(=O)c1cc2ccccc2cc1O)C1CCS(=O)(=O)C1 (stereo not drawn) | 9.53%
47 | CC(C)CC(NC(N)=O)C(=O)Nc1ccc(Cl)c(Cl)c1 (stereo not drawn) | 13.8%
48 | CCNC(=O)/N=C1/NC(=O)C(C(C)C)O1 (stereo not drawn) | 0.48%
49 | CC(C)(C)NC(=O)Cn1cc(C(=O)c2ccccc2F)c2ccccc21 | 0.38%
50 | CN=Cc1nc(-c2ccccc2)oc1O | 10.9%

Row | SMILES | inhibition
51 | CCCCOc1ccc(-c2nc(/C=N/c3nccs3)c(O)o2)cc1 | 62.2%
52 | O=C(O)CN(Cc1ccccc1)S(=O)(=O)c1ccc2c(c1)OCCO2 | -8.61%
53 | CC1CN(C(=O)c2ccc(COc3ccc(C(C)C)cc3)o2)CC(C)O1 (stereo not drawn) | 54.3%
54 | COc1ccc(NC(C)=O)cc1NC(=O)CSc1nnc(-c2ccc(F)cc2)n1N | -6.88%
55 | O=[N+]([O-])c1ccc(NC(=S)N2CCc3ccccc3C2)cc1 | -1.08%
56 | CC[n+]1c(/C=C(\C)SC)sc2ccccc21 | 0.12%
57 | CC[n+]1c(/C=C(/C)SC)sc2ccccc21 | 67%
58 | CCn1c(N2CCN(C(=S)NCCc3ccccc3)CC2)nc2ccccc21 | 63.9%
59 | Cc1[nH]c2ccc(OC(F)(F)F)cc2c1CCNCc1cccc([N+](=O)[O-])c1 | 77.6%
60 | COc1ccc2[nH]c(C)c(CCNCc3cn(C)c4ccccc34)c2c1 | 60.3%
61 | CC1=C(CCN2CCN(C3CCCC3)C(CCO)C2)C(C)(C)CCC1 (stereo not drawn) | 54.5%
62 | CC1=C(CCN2CCN(C(C)C)C(CCO)C2)C(C)(C)CCC1 (stereo not drawn) | 12.7%
63 | CCOc1ccccc1NC(=S)N1CCC(c2nc3ccccc3o2)CC1 | 29.4%
64 | COc1ccc(NC(=O)Cn2nnc(C(=O)NCc3ccco3)c2N)cc1 | -3.46%
65 | CCCC1(CCC)NC(=O)NC1=O | 36.8%
66 | O=C(CCc1ccccc1)NCc1ccncc1 | 7.15%
67 | Cc1nc(Nc2ccc(S(N)(=O)=O)cc2)oc1C | 71.4%
68 | CSc1ccc(C(=O)C2CCCN(C(=O)c3nonc3C)C2)cc1 (stereo not drawn) | 62.8%
69 | CSc1ccc(C(=O)C2CCCN(C(=O)c3ccc4c(c3)OCO4)C2)cc1 (stereo not drawn) | 71.2%
70 | C=CCN(CC=C)C(=O)C1CC(=O)N(c2ccc(Br)cc2)C1 (stereo not drawn) | 0.89%
71 | O=c1cc(NS(=O)(=O)c2ccccc2)nc(SCc2c(Cl)cccc2Cl)[nH]1 | -0.92%
72 | O=C(NNc1cccc(Cl)n1)Nc1ccc(F)cc1 | 9.17%
73 | CCCCC(=O)N(CCOC)c1nnc(-c2ccc(OC)cc2)s1 | 11.8%
